Experiment [1] concerns Wnt5a (protein binding on small-molecule microarray). As to the kind of experiment: Wnt5a binders on small-molecule microarray, primary screen, biophysical, 635/667 nm fluorescence (AID 1142).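 Note: fluorescence read at 667 nm with signal to noise per printed feature.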 Conditions: 635 nm fluorescence, higher = more signal.
Experiment [2] is described as follows: cell viability in Huh7 cells, primary screen, cytotoxicity control for HCV replication inhibitor project, CellTiter-Glo luminescence, basal, 48 h (AID 1143).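 Note: Huh7 hepatoma cells carrying a hepatitis C replication reporter with no stimulus; test concentration not given here.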 The note with it: Huh7 HCV replicon, higher = more signal, called active from +8 up or from −8 down.
Experiment [3] is described as follows: P. aeruginosa biofilm formation inhibitors, primary screen, PAO1 strain, BacTiter-Glo luminescence, LB-PBS (AID 1144). Conditions: 12 h, higher = more signal.
The nature of experiment [4]: CREB reporter modulators without forskolin, primary screen, cell-based, PC12, CRE-LacZ reporter, unstimulated (AID 1145). Conditions: no forskolin, luminescence, 4.5 h, higher = more signal, called active from +8 up or from −8 down.
Experiment [5] is described as follows: CREB reporter modulators under forskolin, primary screen, cell-based, PC12, CRE-LacZ reporter, forskolin-stimulated (AID 1146).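 Note: PC12 cells with 6xCRE LacZ reporter stimulated by forskolin 10 µM; beta-galactosidase reporter signal reflecting CREB driven transcription.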 Conditions: luminescence, 4.5 h, higher = more signal, called active from +8 up or from −8 down.
Experiment [6] addresses Streptavidin (Streptomyces avidinii) (UniProt P22629). As to the kind of experiment: streptavidin binders on small-molecule microarray, primary screen, artefact control for SMM compound annotation, biophysical, 635/667 nm fluorescence (AID 1147).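 Note: signal reflects streptavidin binding to arrayed compounds as a control protein.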 Conditions: streptavidin binding, higher = more signal.
A short description of experiment [7]: small-molecule binders of probe aInhba, primary screen, biochemical, small-molecule microarray, 635/667 nm fluorescence (AID 1148).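 Note: score merges 667nm spot fluorescence with signal-to-noise for antibody binding to printed compounds.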 The note with it: higher = more signal.
In experiment [8] the target is Torsin-1A (Homo sapiens) (UniProt O14656). The experiment is described as follows: torsin A binders from cell lysate, primary screen, small-molecule microarray, wild-type, 635/667 nm (AID 1149). The note with it: COS7 hTOR1A-WT lysate, 635 nm fluorescence, higher = more signal.
Torsin-1A (Homo sapiens), sequence (O14656 whole entry, looked up): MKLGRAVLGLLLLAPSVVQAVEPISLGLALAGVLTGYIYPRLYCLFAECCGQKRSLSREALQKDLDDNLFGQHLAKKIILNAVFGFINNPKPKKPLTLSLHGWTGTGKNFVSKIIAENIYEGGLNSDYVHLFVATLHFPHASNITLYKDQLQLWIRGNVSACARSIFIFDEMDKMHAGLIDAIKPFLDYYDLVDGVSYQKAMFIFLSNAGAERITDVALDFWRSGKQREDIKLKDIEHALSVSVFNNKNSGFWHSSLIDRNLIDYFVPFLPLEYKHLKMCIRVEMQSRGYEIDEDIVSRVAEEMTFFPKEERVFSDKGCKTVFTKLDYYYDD
Experiment [9] shares this target. The experiment is described as follows: small-molecule binders of mutant TOR1A in lysate, primary screen, cell lysate, small-molecule microarray, COS7 lysate, 635/667 nm fluorescence (AID 1150).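 Note: score pools 667 nm emission and signal to noise measuring lysate protein binding.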 The note with it: COS7 hTOR1A mutant lysate, 635 nm fluorescence, higher = more signal.
For experiment [10], the system named is Sonic hedgehog protein (Shh). The experiment is described as follows: small-molecule binders of Shh protein, primary screen, biochemical, small-molecule microarray, 635/667 nm fluorescence (AID 1151).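 Note: Shh protein binding to compounds spotted on small-molecule microarray slides; score combines spot fluorescence intensity with signal-to-noise across triplicate slides.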 The note with it: small-molecule microarray binding, 635 nm fluorescence; higher = more signal.
A short description of experiment [11]: E. coli DRC41 culture turbidity changes, primary screen, E. coli filamentation inducer project, strain DRC41, OD650, 48 h (AID 1152).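 Note: E. coli MC1000 strain DRC41 lacking acrAB efflux pump and sulA.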 Conditions: E. coli DRC41 (acrAB sulA), higher = more signal, called active from +8 up or from −8 down.
Experiment [12] is described as follows: small-molecule binders of probe aLefty1, primary screen, biochemical, small-molecule microarray, 635/667 nm fluorescence (AID 1153).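 Note: score merges spot fluorescence with signal-to-noise ratio from the scanned slide images.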 Conditions: higher = more signal.
The nature of experiment [13]: PSAC antagonists in infected red cells, primary screen, cell-based, P. falciparum Indochina, OD700, 1 h (AID 1154). Conditions: P. falciparum Indochina infected RBC osmotic lysis, higher = more signal, called active from +8 up or from −8 down.
The nature of experiment [14]: PSAC antagonists in infected red cells, primary screen, cell-based, P. falciparum Indochina, OD700, 2 h (AID 1155).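 Note: lysis reports solute entry through the parasite surface anion channel PSAC; channel blockers reduce lysis of infected cells.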 The note with it: P. falciparum Indochina infected erythrocytes, osmotic lysis OD700; higher = more signal, called active from +8 up or from −8 down.
A short description of experiment [15]: osmotic lysis modulators in infected erythrocytes, primary screen, PSAC antagonist project, cell-based, P. falciparum Indochina, OD700, 3 h (AID 1156). The note with it: higher = more signal, called active from +8 up or from −8 down.
Experiment [16] is described as follows: PSAC antagonists in infected red cells, primary screen, cell-based, P. falciparum Indochina, OD700, 18 h (AID 1157). The note with it: P. falciparum Indochina infected erythrocytes, osmotic lysis OD700, 18 h; higher = more signal, called active from +8 up or from −8 down.
The nature of experiment [17]: modulators of S6 phosphorylation in cells, primary screen, cell-based, A549, cytoblot, luminescence, serum-stimulated (AID 1158).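 Note: serum-stimulated A549 lung adenocarcinoma cells; signal is phosphorylated S6 detected by cytoblot immunostaining with HRP secondary.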 The note with it: A549 phospho-S6 cytoblot, 5 h, higher = more signal.
For experiment [18], the target named is NADPH oxidase 2 (Homo sapiens) (UniProt P04839). The experiment is described as follows: NOX2-dependent H2O2 signal modulators, primary screen, NOX inhibitor project, cell-based, HEK293-NOX2, PMA-stimulated, Amplex Red fluorescence (AID 1159). Note: test concentration not given here. Conditions: 45 min, higher = more signal, called active from +8 up or from −8 down.
NADPH oxidase 2 (Homo sapiens), sequence (P04839 whole entry, looked up): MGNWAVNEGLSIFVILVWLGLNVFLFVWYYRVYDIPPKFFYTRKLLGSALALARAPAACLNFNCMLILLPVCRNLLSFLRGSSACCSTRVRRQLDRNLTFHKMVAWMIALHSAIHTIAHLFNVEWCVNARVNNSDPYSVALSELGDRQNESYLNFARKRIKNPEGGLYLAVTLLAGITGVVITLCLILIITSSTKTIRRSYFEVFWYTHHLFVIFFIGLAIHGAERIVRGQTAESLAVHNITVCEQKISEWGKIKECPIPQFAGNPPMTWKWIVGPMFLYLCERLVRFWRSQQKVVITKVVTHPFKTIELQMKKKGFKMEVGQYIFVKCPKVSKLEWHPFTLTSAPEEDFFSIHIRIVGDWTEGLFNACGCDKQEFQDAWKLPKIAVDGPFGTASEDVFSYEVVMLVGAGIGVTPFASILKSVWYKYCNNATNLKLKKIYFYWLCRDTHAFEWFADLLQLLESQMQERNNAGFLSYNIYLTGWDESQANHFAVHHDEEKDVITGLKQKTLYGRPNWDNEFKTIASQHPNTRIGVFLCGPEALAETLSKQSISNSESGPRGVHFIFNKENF
The target of experiment [19] is NADPH oxidase 4 (Homo sapiens) (UniProt Q9NPH5). As to the kind of experiment: NOX4-dependent H2O2 signal modulators, primary screen, NOX inhibitor project, cell-based, HEK293-NOX4, tetracycline-induced, Amplex Red fluorescence (AID 1160). The note with it: 45 min, higher = more signal, called active from +8 up or from −8 down.
NADPH oxidase 4 (Homo sapiens), sequence (Q9NPH5 whole entry, looked up): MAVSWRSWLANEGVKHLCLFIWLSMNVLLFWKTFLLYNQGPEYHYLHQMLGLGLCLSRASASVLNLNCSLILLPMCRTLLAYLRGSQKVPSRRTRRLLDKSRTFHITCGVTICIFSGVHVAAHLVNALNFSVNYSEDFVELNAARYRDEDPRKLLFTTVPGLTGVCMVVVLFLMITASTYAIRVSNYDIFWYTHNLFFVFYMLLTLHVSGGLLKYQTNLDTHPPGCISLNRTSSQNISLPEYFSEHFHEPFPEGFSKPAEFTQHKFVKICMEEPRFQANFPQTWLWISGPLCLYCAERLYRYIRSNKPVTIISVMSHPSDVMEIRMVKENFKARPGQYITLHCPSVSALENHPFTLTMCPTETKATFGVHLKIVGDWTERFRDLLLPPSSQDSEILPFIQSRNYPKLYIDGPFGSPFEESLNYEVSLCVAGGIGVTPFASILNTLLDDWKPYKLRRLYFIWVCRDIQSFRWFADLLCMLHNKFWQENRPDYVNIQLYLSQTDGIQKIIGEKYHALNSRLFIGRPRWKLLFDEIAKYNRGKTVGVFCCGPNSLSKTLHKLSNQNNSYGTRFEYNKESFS
For experiment [20], the target named is NADPH oxidase 5 (Homo sapiens) (UniProt Q96PH1). The experiment is described as follows: NOX5-dependent H2O2 signal modulators, primary screen, NOX inhibitor project, cell-based, HEK293-NOX5, Amplex Red fluorescence (AID 1161). The note with it: HEK293-NOX5, ionomycin, 45 min, higher = more signal.
NADPH oxidase 5 (Homo sapiens), sequence (Q96PH1 whole entry, looked up): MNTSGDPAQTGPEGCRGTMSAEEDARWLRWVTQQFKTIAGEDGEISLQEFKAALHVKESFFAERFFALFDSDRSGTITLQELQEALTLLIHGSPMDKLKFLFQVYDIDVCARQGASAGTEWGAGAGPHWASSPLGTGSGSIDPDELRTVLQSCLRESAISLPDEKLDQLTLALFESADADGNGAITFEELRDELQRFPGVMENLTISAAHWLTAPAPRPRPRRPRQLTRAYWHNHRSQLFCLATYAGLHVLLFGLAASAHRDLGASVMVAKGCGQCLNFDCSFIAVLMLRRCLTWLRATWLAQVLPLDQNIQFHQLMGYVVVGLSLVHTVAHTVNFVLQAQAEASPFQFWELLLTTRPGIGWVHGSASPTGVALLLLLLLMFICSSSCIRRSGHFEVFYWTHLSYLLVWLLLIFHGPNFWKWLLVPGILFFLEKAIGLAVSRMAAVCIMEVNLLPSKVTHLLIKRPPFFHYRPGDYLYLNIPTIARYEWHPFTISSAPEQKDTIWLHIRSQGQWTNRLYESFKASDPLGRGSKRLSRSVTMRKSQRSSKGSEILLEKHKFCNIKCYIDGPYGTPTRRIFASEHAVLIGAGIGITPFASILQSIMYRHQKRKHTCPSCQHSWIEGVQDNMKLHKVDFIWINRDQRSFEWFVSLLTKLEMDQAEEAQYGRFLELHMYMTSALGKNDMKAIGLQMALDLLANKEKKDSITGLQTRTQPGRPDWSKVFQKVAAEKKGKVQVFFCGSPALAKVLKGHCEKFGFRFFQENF

The structures appear in SMILES notation. The source made the active and inactive calls. Unless noted, the rule behind the calls is not given here.

Streptavidin (Streptomyces avidinii), sequence (P22629 whole entry, looked up): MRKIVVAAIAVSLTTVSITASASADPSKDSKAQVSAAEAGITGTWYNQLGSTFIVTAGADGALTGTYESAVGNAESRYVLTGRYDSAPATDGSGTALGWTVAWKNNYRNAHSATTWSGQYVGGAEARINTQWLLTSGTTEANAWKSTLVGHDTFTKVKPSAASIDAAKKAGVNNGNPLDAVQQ

As to `C=C(COC)/C(=C/C[C@@H](OC(=O)c1ccncc1)c1ccccc1OCCO)c1cnc2ccccc2c1`, the composite z-score in experiment [1] was 1.09; in experiment [6], 1.93; in [7] it was 0.0422; in [8], 0.113; in [9], 1.15; in experiment [10] it was 2.07. For the same molecule, the composite z-score in [12] was found to be 0.333. For the same molecule, the z-score is -3 (inactive) in [2]; 1.45 (inactive) in experiment [3]; 18.2 (active) in experiment [4]; 1.24 (inactive) in experiment [5]; 0.588 (inactive) in experiment [11]; 25.7 (active) in experiment [13]. The z-score in [14] was 11.5 (active); in experiment [15], 0.518 (inactive); in experiment [16], 1.09 (inactive); in experiment [17], 0.261; in experiment [18], 0.0701 (inactive); in experiment [19], 0.217 (inactive). The molecule further gave a z-score in experiment [20] of -1.13.

Take `NCCCCCCNC(=O)[C@@H]1C[C@@H]2C(=O)NCC(=O)N2[C@@H]1c1cccc(OCCO)c1`: the composite z-score in experiment [1] is 0.729; in [6], 1.03; in experiment [7], -0.0624; in experiment [8], 1.56; in experiment [9], 2.08; in experiment [10] it was 1.31. In [12], the composite z-score is 0.0892. Further, the z-score was -0.271 (inactive) in experiment [2]; -0.584 (inactive) in experiment [3]; 0.0205 (inactive) in experiment [4]; -0.19 (inactive) in experiment [5]; 0.884 (inactive) in experiment [11]; 1.68 (inactive) in experiment [13]. Moreover, the z-score is 0.774 (inactive) in experiment [14]; -0.523 (inactive) in [15]; 0.0308 (inactive) in [16]; 1.51 in [17]; 1.29 (inactive) in experiment [18]; 0.934 (inactive) in experiment [19]. The molecule also displayed a z-score in [20] of 1.65.

Regarding `C=C(C(=O)CC[C@@H](OC(=O)c1ccccc1-c1ccccc1C(=O)O)c1ccc(OCCO)cc1)C(C)C`, the composite z-score in experiment [1] was 1.04; in [6] it was 0.0206; in experiment [7], -0.0468; in experiment [8], -0.13; in [9], 0.261; in [10] it was 2.1. The molecule also yielded a composite z-score in experiment [12] of 0.312. Moreover, the z-score in [2] is 0.0006 (inactive); in [3], -0.367 (inactive); in experiment [4], 3.88 (inactive); in experiment [5] it was 2.07 (inactive); in experiment [11] it was -0.383 (inactive); in [13], 13.6 (active). The z-score is 1.37 (inactive) in experiment [14]; 1.2 (inactive) in experiment [15]; 0.405 (inactive) in [16]; -0.26 in experiment [17]; 1.43 (inactive) in [18]; 0.123 (inactive) in experiment [19]. In addition, the z-score in experiment [20] is -1.3.

For `[N-]=[N+]=Nc1ccccc1C[C@@]1(C(=O)NCc2ccccc2)N=C(c2ccc(OCCCO)cc2)O[C@@H]1c1ccccc1`, the composite z-score in experiment [1] was determined as 0.967; in experiment [6], 0.877; in [7] it was 0.175; in [8], 0.324; in [9], 0.506; in experiment [10], 0.242. Also, in [12], the composite z-score came to 1.43. Besides, the z-score in experiment [2] is -5.24 (inactive); in [3], -1.15 (inactive); in experiment [4], 1.4 (inactive); in experiment [5], -1.99 (inactive); in experiment [11], 0.0295 (inactive); in [13] it was 27.6 (active). The z-score is 17.3 (active) in [14]; 1.4 (inactive) in [15]; 2.09 (inactive) in experiment [16]; 0.308 in [17]; -1.67 (inactive) in experiment [18]; -0.0758 (inactive) in experiment [19]. This molecule returned a z-score in experiment [20] of -1.1.

Turning to `COC(=O)Cn1c(C(=O)N(C)C)cc2c1C[C@H]1CN(C(=O)c3ccccc3)[C@@](Cc3ccccc3)(C(=O)OC)[C@@H]21`, the composite z-score in experiment [1] is 0.135; in experiment [6], 0.822; in [7], 0.105; in [8] it was 0.263; in experiment [9] it was 0.541; in experiment [10], -0.535. The composite z-score in experiment [12] was 0.155. Also, the z-score in experiment [2] was -0.273 (inactive); in [3], -0.334 (inactive); in experiment [4], -0.189 (inactive); in experiment [5] it was -0.637 (inactive); in experiment [11], -2.08 (inactive); in experiment [13], -0.424 (inactive). The z-score in experiment [14] is -0.734 (inactive); in [15] it was -0.486 (inactive); in [16], -1.31 (inactive); in experiment [17], 0.17; in [18], 0.363 (inactive); in [19], 1.59 (inactive). The molecule further displayed a z-score in experiment [20] of -0.11.

These data come from PubChem BioAssay.
